# Source: PubChem BioAssay (NCATS)
# Results filed as inconclusive are left out. Where a call stands in place of a potency, no number is given. The source made the active and inactive calls. Calls come from the whole dose curve; as a rule, active = well fitted activation curve with a large enough effect in the main read-out, with a control signal flat (not every such curve was filed as active); inconclusive = small, poorly fitted or top-dose-only effect, or effect the other way, or a change in a side signal; inactive = flat fitted curve, though single readings scatter.
# Biological target: 3',5'-cyclic-AMP phosphodiesterase 4B (Homo sapiens) (UniProt Q07343)
# Assay: qHTS Assay for Inhibitors of PDE-IV (AID 607)
# Conditions: HEK293 ACTOne CNG channel cells, membrane potential fluorescence; series mostly up to 22.9 µM
# In short: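 ACTOne HEK293 cells carry a modified cAMP-gated CNG channel and express endogenous PDE4; plated 1000 cells/well, compounds up to 22.9 uM final. Membrane-potential dye fluorescence (ex 535/em 590) was read; parental cells received 10 uM forskolin + 100 uM RO 20-1724.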
# Potency is the fitted concentration of half-maximal effect.
# 3',5'-cyclic-AMP phosphodiesterase 4B (Homo sapiens), sequence (Q07343 whole entry, looked up): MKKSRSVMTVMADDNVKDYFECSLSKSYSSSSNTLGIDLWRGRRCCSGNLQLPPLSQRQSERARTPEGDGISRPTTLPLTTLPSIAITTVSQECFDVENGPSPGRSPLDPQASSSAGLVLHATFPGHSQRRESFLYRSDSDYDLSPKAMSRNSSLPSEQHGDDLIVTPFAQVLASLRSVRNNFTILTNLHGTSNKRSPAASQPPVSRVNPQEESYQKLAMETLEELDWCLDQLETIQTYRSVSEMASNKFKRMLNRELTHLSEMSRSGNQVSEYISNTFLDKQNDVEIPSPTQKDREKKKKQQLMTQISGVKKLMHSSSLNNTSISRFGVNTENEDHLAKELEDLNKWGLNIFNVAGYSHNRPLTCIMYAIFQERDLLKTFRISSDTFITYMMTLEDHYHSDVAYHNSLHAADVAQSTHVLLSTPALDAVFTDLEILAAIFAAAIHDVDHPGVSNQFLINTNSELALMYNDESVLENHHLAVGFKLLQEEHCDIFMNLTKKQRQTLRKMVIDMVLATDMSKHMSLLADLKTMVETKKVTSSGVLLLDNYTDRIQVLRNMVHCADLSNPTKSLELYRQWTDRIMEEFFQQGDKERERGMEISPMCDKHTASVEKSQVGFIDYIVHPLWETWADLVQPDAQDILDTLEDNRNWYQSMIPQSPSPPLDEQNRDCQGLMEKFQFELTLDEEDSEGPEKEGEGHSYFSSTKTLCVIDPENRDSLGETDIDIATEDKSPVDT
row,SMILES,Potency
1,C[C@@H](N)Cc1cnc[nH]1,inactive
2,CNCCc1ccc(O)c(O)c1,inactive
3,c1ccc(CCCN2CCN(CCOC(c3ccccc3)c3ccccc3)CC2)cc1,inactive
4,CN[C@@H]1C[C@@H](c2ccc(Cl)c(Cl)c2)c2ccccc21,inactive
5,O=C1CCCN1CC#CCN1CCCC1,inactive
6,O=C(O)Cc1cnc[nH]1,inactive
7,NCCc1c[nH]c2ccccc12,inactive
8,CNCCc1c[nH]c2ccc(O)cc12,inactive
9,CCOC(=O)c1cncn1[C@H](C)c1ccccc1,inactive
10,Cn1cnc(CCN)c1,inactive
11,CC(=O)OCC1=C(C(=O)O)N2C(=O)[C@@H](N)[C@@H]2SC1,inactive
12,CC[C@@]1(O)C(=O)OCc2c1cc1n(c2=O)Cc2cc3ccccc3nc2-1,inactive
13,CCCN1CCO[C@@H]2c3cc(O)ccc3OC[C@H]21,inactive
14,CCCCc1ccc(C(=O)O)nc1,inactive
15,CC(=O)NCCc1c[nH]c2ccccc12,inactive
16,Cc1nccc2c1[nH]c1ccccc12,inactive
17,C[C@@H]1O[C@H](C[N+](C)(C)C)C[C@H]1O,3.16 µM (active)
18,CC1=NN=C(c2ccc(N)cc2)c2cc3c(cc2C1)OCO3,inactive
19,CCCN(CCC)[C@@H]1CCc2ccc(O)cc2C1,inactive
20,O=c1cccc2n1CC1CNC[C@H]2C1,inactive
21,NCc1cc(=O)[nH]o1,inactive
22,O=C(O)CC[N+](=O)[O-],inactive
23,CCCN1CCC[C@H](c2cccc(O)c2)C1,inactive
24,Clc1cnc(Oc2ccc(Oc3ncc(Cl)cc3Cl)cc2)c(Cl)c1,inactive
25,NCCc1c[nH]c2ccc(O)cc12,inactive
26,CC(C)Oc1cccnc1N(C)C1CCN(Cc2ccccc2)CC1,inactive
27,S=C(NC1CCCCC1)N1CCC(c2cnc[nH]2)CC1,inactive
